Test [1] deals with Transcription factor E2F1 (Homo sapiens) (UniProt Q01094). The experiment in a line: ATG_E2F_CIS: Attagene CIS-FACTORIAL HepG2 Assay for human E2F Transcription Factor 1 (AID 2282935). To be noted: HepG2 Attagene cis-reporter, E2F reporter RNA transcripts; actives raise or lower the signal. Put shortly:
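In this cis-factorial format, endogenous factor activity drives transfected reporters in HepG2; transcripts collected at 24 h are quantified by fluorescence after RT-PCR and capillary separation.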

Test [2] in a line: ATG_M_61_CIS: Attagene CIS-FACTORIAL HepG2 Assay for M61 Transcription Factor (Internal Marker) (AID 2282937). To be noted: HepG2 Attagene CIS-FACTORIAL M61 internal marker reporter; actives raise or lower the signal. Put shortly:
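Readout is reporter mRNA by RT-PCR, fluorescent primer extension and capillary electrophoresis, with gain or loss fitted relative to DMSO. Transfected HepG2 cells carrying endogenous-TF-driven cis reporters were exposed to chemicals for 24 hours.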

Test [3] is described as follows: ATG_Ets_CIS: Attagene CIS-FACTORIAL HepG2 Assay for human Erythroblast Transformation Specific (ETS) (AID 2282941). To be noted: HepG2 ETS cis-reporter transcription, actives raise or lower the signal. Summed up:
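Endogenous transcription factor activity read as reporter mRNA via RT-PCR and capillary electrophoresis, with gain or loss fitted bidirectionally against DMSO. Human HepG2 liver cells, transiently transfected CIS reporter constructs, 24 h exposure.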

Test [4] addresses Hepatocyte nuclear factor 3-beta (Homo sapiens) (UniProt Q9Y261). The experiment in a line: ATG_FoxA2_CIS: Attagene CIS-FACTORIAL HepG2 Assay for human Forkhead box A2 (FOXA2) (AID 2282942). Particulars: HepG2 cis-reporter transcription factor activity, 24 h; actives raise or lower the signal. Summed up:
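Endogenous transcription factor activity is captured via cis-element-driven reporter transcripts in transfected HepG2. Total RNA taken at 24 h post-dosing; labelled RT-PCR products resolved by capillary electrophoresis. Gain or loss fitted versus DMSO.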

The target of test [5] is Hypoxia-inducible factor 1-alpha (Homo sapiens) (UniProt Q16665). The experiment in a line: ATG_HIF1a_CIS: Attagene CIS-FACTORIAL HepG2 Assay for human Hypoxia Inducible Factor 1 (HIF1A) (AID 2282951). Particulars: HepG2 Attagene cis-factorial HIF1a reporter transcription; actives raise or lower the signal. Summed up: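 Activity is fitted in both directions relative to DMSO. Reporter transcripts are read by RT-PCR, fluorescent primer extension and capillary electrophoresis after 24 h chemical treatment. The cells are HepG2 carrying transiently transfected cis-element-driven reporter units responding to endogenous factors.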

Test [6] can be described thus: ATG_RORE_CIS: Attagene CIS-FACTORIAL HepG2 Assay for human RAR-related Orphan Receptor Element (RORE) (AID 2282959). To be noted: HepG2 Attagene cis-factorial RORE reporter, mRNA; actives raise or lower the signal. Put shortly:
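RORE reporter transcripts reflecting endogenous factor activity were read after 24 h compound exposure of transfected HepG2 cells, using reverse transcription, PCR, fluorescent labelling and capillary electrophoresis sizing. Gain or loss fitted against DMSO.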

Test [7] is described as follows: ATG_TGFb_CIS: Attagene CIS-FACTORIAL HepG2 Assay for human Transforming Growth Factor (TGF) (AID 2282967). Particulars: HepG2 Attagene CIS TGFb reporter, mRNA transcription; actives raise or lower the signal. Summed up: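 HepG2 cells transiently transfected with cis-promoter-driven multiplexed reporter units; 24 h compound exposure. Reporter mRNA measured by RT-PCR, 6-FAM labeling, HpaI digestion and capillary electrophoresis; bidirectional fit versus DMSO baseline.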

A short description of test [8]: ATG_VDRE_CIS: Attagene CIS-FACTORIAL HepG2 Assay for human Vitamin D Receptor Element (VDRE) (AID 2282968). Particulars: HepG2 VDRE cis-reporter transcription, actives raise or lower the signal. Put shortly: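 Transfected HepG2 reporter cells, chemical treatment 24 h. RNA isolated, cDNA amplified with reporter-specific primers, products analysed by capillary electrophoresis. Endpoint fitted in both directions versus DMSO.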

Test [9] addresses X-box-binding protein 1 (Homo sapiens) (UniProt P17861). The experiment in a line: ATG_Xbp1_CIS: Attagene CIS-FACTORIAL HepG2 Assay for human X-box Binding Protein 1 (XBP1) (AID 2282972). Particulars: HepG2 XBP1 cis-element reporter, Attagene multiplex; actives raise or lower the signal. Put shortly:
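Reporter transcripts were quantified by RT-PCR with fluorescent primer extension and capillary electrophoresis after 24 h chemical exposure. Cells: transiently transfected HepG2 carrying cis-regulated reporter constructs; data fitted bidirectionally relative to DMSO.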

The target in test [10] is Transcriptional activator Myb (Homo sapiens) (UniProt P10242). The experiment in a line: ATG_Myb_CIS: Attagene CIS-FACTORIAL HepG2 Assay for human Myeloblastosis (Myb) Proto-Oncogene Transcription Factor (AID 2282986). To be noted: HepG2 Attagene CIS-FACTORIAL Myb reporter transcription; actives raise or lower the signal. Summed up:
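Reporter mRNA is quantified by RT-PCR and capillary electrophoresis 24 h after dosing HepG2 cells transfected with cis-regulated reporter units, which track endogenous transcription factor activity. Gain and loss of signal are fitted versus DMSO baseline.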

Test [11] concerns the target Nuclear respiratory factor 1 (Homo sapiens) (UniProt Q16656). The experiment in a line: ATG_NRF1_CIS: Attagene CIS-FACTORIAL HepG2 Assay for human Nuclear Respiratory Factor 1 (NRF1) Orphan Gene (AID 2282987). To be noted: HepG2 NRF1 cis-element reporter, Attagene multiplex; actives raise or lower the signal. Put shortly: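 Endogenous NRF1-driven reporter transcription in transfected HepG2 cells after 24 h treatment. Readout: RT-PCR products, 6-FAM labelled and resolved by capillary electrophoresis; changes fitted both directions relative to DMSO.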

The nature of test [12]: ATG_NFI_CIS: Attagene CIS-FACTORIAL HepG2 Assay for human Nuclear Factor I (NFI) (AID 2282989). Particulars: HepG2 cis-regulatory reporter, NFI response element transcription; actives raise or lower the signal. Put shortly:
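HepG2 cells transiently transfected with cis-element-driven multiplexed reporter transcription units, dosed for 24 h. Reporter mRNA quantified by RT-PCR, fluorescent labelling, HpaI digestion and capillary electrophoresis; bidirectional fit versus DMSO baseline.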

The target of test [13] is Nuclear receptor subfamily 1 group I member 2 (Homo sapiens) (UniProt O75469). The experiment in a line: ATG_PXR_TRANS: Attagene TRANS-FACTORIAL HepG2 Assay for human Pregnane X Receptor (PXR) (AID 2283008; active means hit-call score of the fitted dose curve at least 0.9, where 1 is the maximum). Put shortly: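 Transactivation by exogenous PXR–GAL4 fusion measured as reporter transcript induction after 24 h compound treatment of transfected human HepG2 cells. Read-out via RT-PCR and capillary electrophoresis of labelled fragments, fitted upward relative to DMSO.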

Test [14] can be described thus: ATG_AP_2_CIS: Attagene CIS-FACTORIAL HepG2 Assay for human Activator Protein 2 (AP-2) (AID 2282932). To be noted: HepG2 AP-2 cis-reporter, Attagene transcription factor profiling; actives raise or lower the signal. Summed up:
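Assay in transfected HepG2 with promoter-regulated reporters, 24 h incubation after dosing. Signal is reporter mRNA fluorescence (RT-PCR, capillary electrophoresis), analysed for both increases and decreases relative to DMSO controls.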

Test [15] in a line: ATG_EGR_CIS: Attagene CIS-FACTORIAL HepG2 Assay for human Early Growth Response 1 (EGR1) (AID 2282938). To be noted: HepG2 Attagene CIS-FACTORIAL EGR reporter mRNA; actives raise or lower the signal. Put shortly: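 After 24 h compound exposure, RNA from reporter-transfected HepG2 cells was reverse-transcribed, PCR-amplified, fluorescently labelled and resolved by capillary electrophoresis. EGR1 reporter transcript changes, up or down, were fitted against DMSO, reflecting endogenous transcription-factor activity.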

Test [16] is described as follows: ATG_FoxO_CIS: Attagene CIS-FACTORIAL HepG2 Assay for human Forkhead box O (FoxO) (AID 2282943). To be noted: HepG2 Attagene cis-reporter, FoxO element, mRNA; actives raise or lower the signal. Put shortly:
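24 h chemical exposure, HepG2 with transient cis-MRTU transfection. RNA extraction, oligo(dT) RT, reporter-specific PCR, primer-extension labelling, HpaI digestion, CE fragment analysis; bidirectional fit, DMSO baseline.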

Test [17] has as its target Myc proto-oncogene protein (Homo sapiens) (UniProt P01106). The experiment in a line: ATG_Myc_CIS: Attagene CIS-FACTORIAL HepG2 Assay for human Myelocytomatosis (Myc) Proto-Oncogene Transcription Factor (AID 2282990). To be noted: HepG2, Attagene cis-reporter transcription factor activity; actives raise or lower the signal. Put shortly:
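DMSO-normalised, bidirectionally fitted reporter mRNA signal. HepG2 cells transfected with cis reporter constructs, treated 24 h; transcripts detected by RT-PCR, 6-FAM primer extension and CE.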

Test [18] has as its target Cellular tumor antigen p53 (Homo sapiens) (UniProt P04637). The experiment in a line: ATG_p53_CIS: Attagene CIS-FACTORIAL HepG2 Assay for human p53 Transcription Factor (AID 2282994). To be noted: HepG2 p53 cis-element reporter, Attagene mRNA; actives raise or lower the signal. Summed up: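 Endogenous p53 activity read in transiently transfected HepG2 from a cis-element-driven reporter transcript after 24 h exposure. RNA reverse-transcribed, PCR-amplified, fluorescently labelled and sized by capillary electrophoresis; gain or loss fitted against DMSO baseline.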

Test [19] is described as follows: ATG_XTT_Cytotoxicity: Cytotoxicity Assessment in the Attagene TRANS-FACTORIAL HepG2 Assay (AID 2283584; active means hit-call score of the fitted dose curve at least 0.9, where 1 is the maximum). Summed up: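 24 h chemical exposure of reporter-transfected HepG2; XTT signal loss vs DMSO indicates cytotoxicity.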
Test [20] addresses Cellular tumor antigen p53 (Homo sapiens) (UniProt P04637). The experiment in a line: TOX21_p53_BLA_p2_ratio: Tox21 HCT-116 p53 Agonism Beta-lactamase Assay, Ratio, Phase 2 (AID 2283592; active means hit-call score of the fitted dose curve at least 0.9, where 1 is the maximum). Put shortly: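 DMSO-normalized, positive-direction endpoint derived from the 460 nm/530 nm FRET ratio in HCT116 p53 beta-lactamase reporter cells exposed 16 h at 37C and loaded with CCF4-AM for 2 h.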

Inconclusive results are not listed. The source made the active and inactive calls. How the source made its calls, unless noted: active means hit-call score of the fitted dose curve at least 0.9, where 1 is the maximum; inactive means score below 0.9.

Sequence of Transcription factor E2F1 (Homo sapiens) (Q01094 whole entry, looked up): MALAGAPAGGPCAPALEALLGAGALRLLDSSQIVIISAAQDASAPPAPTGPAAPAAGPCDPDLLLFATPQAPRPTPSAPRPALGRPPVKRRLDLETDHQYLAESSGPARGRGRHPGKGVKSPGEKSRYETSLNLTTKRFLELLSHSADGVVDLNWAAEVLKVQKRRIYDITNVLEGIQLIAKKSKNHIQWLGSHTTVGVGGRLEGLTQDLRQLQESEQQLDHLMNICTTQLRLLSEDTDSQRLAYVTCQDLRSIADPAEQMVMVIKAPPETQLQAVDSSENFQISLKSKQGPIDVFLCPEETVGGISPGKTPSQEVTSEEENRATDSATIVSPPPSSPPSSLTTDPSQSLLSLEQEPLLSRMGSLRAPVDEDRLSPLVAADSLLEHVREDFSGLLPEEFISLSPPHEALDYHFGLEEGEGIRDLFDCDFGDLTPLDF
Sequence of Transcriptional activator Myb (Homo sapiens) (P10242 whole entry, looked up): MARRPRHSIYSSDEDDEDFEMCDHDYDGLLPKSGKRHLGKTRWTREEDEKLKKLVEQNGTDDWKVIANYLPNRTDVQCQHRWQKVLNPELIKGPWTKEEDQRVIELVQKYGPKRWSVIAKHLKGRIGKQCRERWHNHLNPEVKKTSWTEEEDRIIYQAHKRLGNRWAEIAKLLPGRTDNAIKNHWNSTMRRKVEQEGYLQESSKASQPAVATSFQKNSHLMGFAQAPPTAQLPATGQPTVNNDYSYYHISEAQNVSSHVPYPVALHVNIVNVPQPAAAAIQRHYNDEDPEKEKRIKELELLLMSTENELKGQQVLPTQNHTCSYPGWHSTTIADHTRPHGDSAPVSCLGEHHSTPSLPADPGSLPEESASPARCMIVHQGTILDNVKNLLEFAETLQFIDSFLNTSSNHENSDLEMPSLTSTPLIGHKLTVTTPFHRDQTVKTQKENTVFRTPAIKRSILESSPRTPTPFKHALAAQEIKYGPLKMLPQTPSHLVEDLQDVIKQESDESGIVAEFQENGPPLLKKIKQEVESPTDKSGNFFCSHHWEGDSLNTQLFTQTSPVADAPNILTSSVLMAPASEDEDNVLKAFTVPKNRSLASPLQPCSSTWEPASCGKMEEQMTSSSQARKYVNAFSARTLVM
Sequence of Nuclear respiratory factor 1 (Homo sapiens) (Q16656 whole entry, looked up): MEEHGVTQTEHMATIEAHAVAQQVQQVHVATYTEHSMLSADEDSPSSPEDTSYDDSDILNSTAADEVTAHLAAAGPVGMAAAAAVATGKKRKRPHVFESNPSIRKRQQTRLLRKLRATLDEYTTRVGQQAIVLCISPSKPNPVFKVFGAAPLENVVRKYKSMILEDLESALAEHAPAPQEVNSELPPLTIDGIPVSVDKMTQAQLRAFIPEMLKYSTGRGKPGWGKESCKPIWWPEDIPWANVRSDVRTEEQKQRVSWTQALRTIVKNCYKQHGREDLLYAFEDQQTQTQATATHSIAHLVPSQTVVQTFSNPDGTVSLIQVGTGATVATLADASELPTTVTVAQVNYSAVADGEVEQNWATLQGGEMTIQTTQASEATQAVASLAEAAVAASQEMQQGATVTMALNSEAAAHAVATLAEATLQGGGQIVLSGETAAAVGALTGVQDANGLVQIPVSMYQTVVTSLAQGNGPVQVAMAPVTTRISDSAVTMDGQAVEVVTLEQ
Sequence of Nuclear receptor subfamily 1 group I member 2 (Homo sapiens) (O75469 whole entry, looked up, the tested form may be a part): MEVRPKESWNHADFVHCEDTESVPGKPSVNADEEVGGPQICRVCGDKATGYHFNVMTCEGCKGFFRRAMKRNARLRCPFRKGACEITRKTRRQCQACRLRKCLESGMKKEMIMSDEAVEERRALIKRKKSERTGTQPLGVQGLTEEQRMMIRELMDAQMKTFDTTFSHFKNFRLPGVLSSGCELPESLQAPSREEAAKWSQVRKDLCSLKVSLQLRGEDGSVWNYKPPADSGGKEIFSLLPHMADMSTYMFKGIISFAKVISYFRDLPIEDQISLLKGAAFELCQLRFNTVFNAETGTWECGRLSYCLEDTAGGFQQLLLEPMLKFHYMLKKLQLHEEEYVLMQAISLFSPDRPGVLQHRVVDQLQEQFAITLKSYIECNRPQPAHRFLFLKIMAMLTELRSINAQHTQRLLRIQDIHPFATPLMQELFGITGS
Sequence of Hepatocyte nuclear factor 3-beta (Homo sapiens) (Q9Y261 whole entry, looked up): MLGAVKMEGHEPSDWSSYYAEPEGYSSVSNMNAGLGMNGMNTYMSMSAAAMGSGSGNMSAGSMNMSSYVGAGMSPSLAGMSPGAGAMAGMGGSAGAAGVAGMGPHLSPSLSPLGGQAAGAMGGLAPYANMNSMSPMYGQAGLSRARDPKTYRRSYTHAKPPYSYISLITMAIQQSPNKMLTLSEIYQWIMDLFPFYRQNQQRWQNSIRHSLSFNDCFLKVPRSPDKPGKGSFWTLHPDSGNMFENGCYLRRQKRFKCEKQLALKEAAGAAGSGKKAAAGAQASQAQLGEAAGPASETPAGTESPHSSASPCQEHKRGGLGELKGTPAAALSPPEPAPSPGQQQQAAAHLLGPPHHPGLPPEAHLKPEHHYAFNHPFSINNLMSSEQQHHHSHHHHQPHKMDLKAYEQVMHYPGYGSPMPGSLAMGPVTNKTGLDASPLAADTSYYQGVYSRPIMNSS
Sequence of Hypoxia-inducible factor 1-alpha (Homo sapiens) (Q16665 whole entry, looked up): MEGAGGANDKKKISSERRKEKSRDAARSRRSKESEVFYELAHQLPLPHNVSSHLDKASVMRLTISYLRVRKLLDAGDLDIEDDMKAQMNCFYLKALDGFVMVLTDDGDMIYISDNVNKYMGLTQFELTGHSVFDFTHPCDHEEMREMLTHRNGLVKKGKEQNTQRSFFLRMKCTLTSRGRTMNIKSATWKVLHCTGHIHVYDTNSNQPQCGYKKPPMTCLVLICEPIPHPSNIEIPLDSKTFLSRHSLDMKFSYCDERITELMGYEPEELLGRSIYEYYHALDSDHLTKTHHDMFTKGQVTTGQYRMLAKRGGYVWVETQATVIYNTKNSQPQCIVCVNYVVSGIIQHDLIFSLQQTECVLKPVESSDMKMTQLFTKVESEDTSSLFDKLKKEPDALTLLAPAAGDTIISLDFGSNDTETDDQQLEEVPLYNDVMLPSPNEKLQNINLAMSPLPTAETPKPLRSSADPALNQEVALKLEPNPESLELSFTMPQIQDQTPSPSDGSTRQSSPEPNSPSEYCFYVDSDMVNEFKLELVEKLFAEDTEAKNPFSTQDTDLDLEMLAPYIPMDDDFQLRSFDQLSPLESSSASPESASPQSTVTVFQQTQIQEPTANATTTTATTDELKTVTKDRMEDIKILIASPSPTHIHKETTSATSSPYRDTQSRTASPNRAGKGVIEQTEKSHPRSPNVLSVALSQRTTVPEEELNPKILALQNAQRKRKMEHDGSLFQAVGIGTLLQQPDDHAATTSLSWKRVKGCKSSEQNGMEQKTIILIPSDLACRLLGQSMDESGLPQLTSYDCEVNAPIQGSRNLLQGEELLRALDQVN
Sequence of Cellular tumor antigen p53 (Homo sapiens) (P04637 whole entry, looked up): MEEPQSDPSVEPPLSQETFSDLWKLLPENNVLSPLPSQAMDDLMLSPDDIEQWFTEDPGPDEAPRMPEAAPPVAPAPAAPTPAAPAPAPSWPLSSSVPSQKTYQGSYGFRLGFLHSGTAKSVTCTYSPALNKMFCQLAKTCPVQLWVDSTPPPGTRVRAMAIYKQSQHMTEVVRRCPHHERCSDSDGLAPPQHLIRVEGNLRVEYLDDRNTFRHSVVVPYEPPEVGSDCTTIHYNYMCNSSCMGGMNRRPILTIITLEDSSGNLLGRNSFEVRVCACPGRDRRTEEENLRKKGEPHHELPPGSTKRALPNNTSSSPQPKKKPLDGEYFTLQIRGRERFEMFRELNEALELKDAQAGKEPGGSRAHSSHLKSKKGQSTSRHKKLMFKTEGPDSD
Sequence of X-box-binding protein 1 (Homo sapiens) (P17861 whole entry, looked up): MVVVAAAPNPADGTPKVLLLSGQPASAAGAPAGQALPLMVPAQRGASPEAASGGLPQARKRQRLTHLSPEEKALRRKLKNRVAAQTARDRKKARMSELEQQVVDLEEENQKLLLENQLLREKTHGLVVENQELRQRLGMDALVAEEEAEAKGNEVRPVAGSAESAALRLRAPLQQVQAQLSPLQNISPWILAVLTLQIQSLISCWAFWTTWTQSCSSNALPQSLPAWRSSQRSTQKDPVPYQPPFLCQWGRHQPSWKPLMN
Sequence of Myc proto-oncogene protein (Homo sapiens) (P01106 whole entry, looked up): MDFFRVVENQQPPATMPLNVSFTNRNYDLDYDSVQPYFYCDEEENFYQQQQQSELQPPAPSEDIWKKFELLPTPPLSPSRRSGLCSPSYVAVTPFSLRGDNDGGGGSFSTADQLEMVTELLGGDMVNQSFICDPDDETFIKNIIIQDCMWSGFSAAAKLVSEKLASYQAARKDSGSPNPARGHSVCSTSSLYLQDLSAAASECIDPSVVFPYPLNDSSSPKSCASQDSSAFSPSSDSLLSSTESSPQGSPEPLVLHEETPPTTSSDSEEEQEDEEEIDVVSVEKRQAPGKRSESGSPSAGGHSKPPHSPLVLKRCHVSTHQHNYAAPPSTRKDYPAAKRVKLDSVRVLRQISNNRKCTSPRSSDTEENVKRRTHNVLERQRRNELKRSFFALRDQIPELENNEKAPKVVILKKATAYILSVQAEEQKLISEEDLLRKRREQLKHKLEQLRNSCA

Consider `F[B-](F)(F)F`, for which the compound was classed as inactive in test [1], in test [2], in test [3], in test [4], in [5] and in test [6]. For the same compound, the result in test [7], in [8], in test [9], in test [10], in test [11] and in test [12] was inactive. In addition, in test [13], the compound was classed as inactive.

In general, AC50 refers to the concentration giving half of the maximal activity seen. `Cc1ccccc1S(N)(=O)=O`: the compound was classed as inactive in test [14], in test [1], in test [2], in test [15], in [3] and in [4]. The call in test [16], in test [5], in [6], in [7], in test [9] and in test [10] was inactive. The outcome in test [11], in [12], in test [17], in [18], in test [13] and in [19] was inactive. Also, the outcome in test [20] was inactive. The AC50 in test [8] is 26.5 µM (active).

`CCCCCCCCCCCCCC`: the call in test [1], in [15], in [3], in [4], in test [5] and in test [6] was inactive. Moreover, the outcome in test [7], in test [8], in test [9], in [10], in test [11] and in test [12] was inactive. Further, the outcome in [17], in [18], in [13] and in [19] was inactive.

Take `CC(C)=CCOC(=O)c1ccccc1`: the outcome in [14], in test [1], in test [2], in test [15], in [3] and in test [4] was inactive. Moreover, the compound was classed as inactive in test [16], in [5], in test [6], in test [7], in test [8] and in [9]. Further, the compound was called inactive in test [10], in test [11], in [12], in [17], in [18] and in test [13]. Also, the outcome in test [19] and in [20] was inactive.

Values taken from PubChem BioAssay (EPA / NIEHS).
